AHR act: human AHR activation; activation, % at 5 µM; AID 2796; P35869; AHR-responsive luciferase reporter cells, luminescence; 320,000 tested, 2.5% active; in the data active = activation above about 47%;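 note: 0% = vehicle wells and 100% = reference agonist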
Target sequence (P35869 whole entry, looked up): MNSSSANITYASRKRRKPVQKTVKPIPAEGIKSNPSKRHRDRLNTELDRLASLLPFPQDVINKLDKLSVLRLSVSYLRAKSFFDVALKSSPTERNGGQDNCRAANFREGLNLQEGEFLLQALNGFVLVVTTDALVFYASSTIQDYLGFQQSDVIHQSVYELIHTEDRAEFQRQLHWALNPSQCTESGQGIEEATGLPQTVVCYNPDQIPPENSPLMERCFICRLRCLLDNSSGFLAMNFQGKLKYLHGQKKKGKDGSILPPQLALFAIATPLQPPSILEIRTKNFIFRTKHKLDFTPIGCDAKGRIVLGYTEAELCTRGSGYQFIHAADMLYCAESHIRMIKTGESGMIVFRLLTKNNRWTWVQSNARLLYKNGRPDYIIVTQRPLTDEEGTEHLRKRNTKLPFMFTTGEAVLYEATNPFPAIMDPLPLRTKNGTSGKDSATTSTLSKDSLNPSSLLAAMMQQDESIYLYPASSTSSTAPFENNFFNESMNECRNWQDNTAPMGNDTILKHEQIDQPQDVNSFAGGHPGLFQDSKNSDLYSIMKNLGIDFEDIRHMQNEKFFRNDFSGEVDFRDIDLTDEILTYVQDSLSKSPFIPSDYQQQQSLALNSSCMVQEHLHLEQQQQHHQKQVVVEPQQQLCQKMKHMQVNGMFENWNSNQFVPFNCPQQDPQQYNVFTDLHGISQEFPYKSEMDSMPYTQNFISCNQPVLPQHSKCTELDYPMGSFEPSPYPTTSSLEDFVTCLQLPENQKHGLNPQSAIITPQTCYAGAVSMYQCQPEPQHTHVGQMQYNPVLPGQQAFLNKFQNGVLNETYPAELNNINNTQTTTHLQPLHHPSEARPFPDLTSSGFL
Platelet DG rel: modulates dense granule release in human platelets; 300,000 tested, 0.22% active; human platelet-rich plasma, SFLLRN dense granule ATP release, luminescence; inhibition, %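 (compounds screened at 7.5 µM in platelet-rich plasma)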; AID 1663;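 active = mean replicate score, as percent of positive control, at or above 50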
HIF activator: HIF pathway transcriptional activation. U2OS HRE-luciferase reporter, luminescence; normalized: DMSO 0%, desferrioxamine 100%. activation, % at 7.5 µM (by protocol). 300,000 tested, 0.32% active. AID 1910;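 active = mean activation of at least 10% of the iron chelator positive control signal, with at least half of replicates also reaching 10%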
pCIP destab: lowers stability of the mouse p/CIP coactivator protein | Q05BA5 | F442A p/CIP-EGFP cells, EGFP fluorescence, 16 h | decrease of EGFP signal, % at 10 µM | 290,000 tested, 0.01% active;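 active = EGFP signal decrease of at least 30% at 10 µM or well 3 SD below plate mean, unless failing retest; inactive = the rest, including hits failing retest or dose response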
PolyA inhibitor: yeast polyadenylation inhibition. activity score, % at 12 µM. S. cerevisiae SKY197-pL101 polyadenylation reporter, beta-gal luminescence; efflux-impaired pdr1/pdr3 knockout yeast; score 100 = 6 SD above DMSO. 300,000 tested, 0.02% active;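 active = lowest replicate activity score at least 50, where 100 means six control SD above control mean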;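 note: yeast exposed to compound for 9 h at 30 °C; higher score means more reporter readthrough which indicates perturbed polyadenylation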
* hit, by the source's call; ? = inconclusive; / = not tested or not shown. This is a sample that favours compounds with a hit; in the whole collection about 2.8% have one here.

SMILES | AHR act | Platelet DG rel | HIF activator | pCIP destab | PolyA inhibitor
Cc1cc(N2CCN(c3ccc(F)cc3)CC2)nc2cc(O)ccc12 | 98* | 15 | 0 | 4 | -18
Cn1c2ccccc2c2nnc(SCC(=O)Nc3cccc(O)c3)nc21 | 66* | 0 | 2 | -5 | 15
CCOC(=O)c1c(NC(=O)CSC2=NN3CCCC(=O)N=C3S2)sc2c1CCCCC2 | 0 | 8 | 0 | -8 | -12
C=CCSc1nnc(-c2cc3c(s2)-c2ccccc2CC3)o1 | 66* | -17 | 0 | -7 | 13
Cc1c(C(=O)N(C)C)sc2nc(-c3ccccn3)[nH]c(=O)c12 | 41 | -1 | 0 | -1 | -7
CC1=NN(C(N)=S)C(=O)C1N=Nc1ccccc1C (centres undefined) | 57* | 0 | 0 | -11 | -6
Cc1cccc2c1[nH]c1nc(N/N=C\c3ccco3)nnc12 | 79* | 2 | 1 | 5 | 9
Nc1c(C(=O)Nc2nccs2)sc2nc(-c3cccs3)cc(C(F)(F)F)c12 | 65* | 3 | 0 | -9 | -16
COc1ccccc1/C=C/c1nc(C#N)c(N(C)C)o1 | 40 | 0 | 4 | -4 | -31
CCC(=O)Nc1c(-c2ccc3ccccc3c2)nc2ccccn12 | 50* | 2 | 2 | -6 | 13
COc1cccc(-c2c(C(=O)N/N=C/c3ccc(C)s3)nnn2-c2nonc2N)c1 | 4 | 24 | 0 | -14 | 2
N#Cc1c(N)c2ccccn2c1C(=O)c1ccc(Br)cc1 | 61* | 5 | 0 | 5 | -15
COC(=O)C1=CN(c2ccc(OC)cc2)C=C(C(=O)OC)C1c1cccc(F)c1 | 1 | -1 | 1 | -11 | -18
COc1ccc(S(=O)(=O)Nc2cc(Sc3ncn[nH]3)c(O)c3ccccc23)cc1 | / | / | / | -27 | /
CCOC(=O)C(=O)c1c(-c2ccccc2)nc2ccccn12 | 0 | -8 | -1 | 4 | -31
CC(=O)Nc1ccc2nc(NC(=O)c3cccs3)sc2c1 | 58* | 86* | 1 | -2 | -1
Cc1cc(C(=O)COc2ccccc2[N+](=O)[O-])c(C)n1C1CC1 | 63* | 10 | 1 | -2 | -19
CCCCn1c2ccccc2c2nnc(SCC(=O)NC3=NN=C(c4ccccc4)CS3)nc21 | 61* | -4 | 0 | -3 | -8
CC(Oc1cccnc1[N+](=O)[O-])C(=O)N1CCc2ccccc21 (centres undefined) | 6 | / | / | / | /
Nc1nc2ccccc2n1C(=O)c1cccs1 | 52* | 16 | 1 | 7 | -1
O=C(CNC1CCCCC1)Nc1ccc([N+](=O)[O-])cc1C(=O)Nc1ccccc1F | 48* | -4 | -1 | 8 | -13
Cn1c(=O)c(/C=C/c2ccc(F)cc2)nc2ccccc21 | / | -18 | 3 | -8 | -20
CCCCCNC(=O)C1CC(=O)OC12CCCCC2 (centres undefined) | -3 | -4 | 0 | -16 | -7
COc1ccc(C)cc1NC(=O)C(OC(=O)CNC(=O)c1cc(C)cc(C)c1)c1ccccc1 (centres undefined) | 67* | 7 | 0 | 0 | 12
N#Cc1cc2c(=O)n3ccccc3nc2n(CCCn2ccnc2)c1=N | 102* | -1 | 0 | 10 | 11
SMILES | AHR act | Platelet DG rel | HIF activator | pCIP destab | PolyA inhibitor
Cc1nn(-c2ccccc2)c(C)c1NC(=O)COc1ccc([N+](=O)[O-])cc1 | 3 | 19 | 0 | / | 9
CC(Nc1nc(-c2ccc(F)cc2)cs1)c1nc2cc(Cl)c(Cl)cc2n1CCCO (centres undefined) | 72* | 10 | 0 | / | 21
CC(=O)c1ccc(OC(=O)Cc2cccc3ccccc23)cc1 | 2 | -3 | 0 | 2 | 6
Cn1c(Cn2nnc(-c3ccccc3)n2)nnc1SCc1ccccc1Cl | -1 | -5 | -1 | -7 | -3
O=C(/C=C/c1ccc(Br)cc1)c1ccc(NC(=O)c2ccco2)cc1 | 48* | -1 | 0 | -1 | -14
CN=c1scc(-c2ccccc2F)n1/N=C(\C)c1cccnc1 | 78* | -5 | 1 | -2 | -9
COc1cccc(CNC(=O)C2CCCN(c3cnccn3)C2)c1 (centres undefined) | 25 | 4 | -1 | -23 | 16
Cc1cc(N/N=C/c2ccncc2)c([N+](=O)[O-])cc1[N+](=O)[O-] | 27 | 0 | 0 | 1 | 4
COc1ccc(F)cc1C(=O)C1CCCN(Cc2ccc(Oc3ncccn3)cc2)C1 (centres undefined) | 0 | -1 | 0 | -3 | 4
CCCCc1nnc(NC(=O)COc2ccc3c(C)cc(=O)oc3c2)s1 | -2 | 9 | -1 | -17 | 19
CS(=O)(=O)N(CC(=O)Nc1ccc2c(c1)OCO2)Cc1ccc(Cl)cc1 | 65* | 4 | 0 | -2 | 19
COc1cccc(/C=N/Nc2nnc3c(n2)[nH]c2ccccc23)c1OC | 28 | 1 | 1 | 2 | 9
COc1cc(/C=N/N2C(=O)CSC2=S)ccc1O | 15 | 3 | -1 | 4 | ?
O=C(NNC(=O)c1ccccc1Br)c1cccc(Cl)c1 | 2 | -1 | 2 | 0 | -4
Cc1nn(-c2ccc(F)cc2)c2nc(N)c(C#N)c(-c3cccs3)c12 | 65* | 4 | -1 | 5 | -20
O=c1[nH]c2ccccc2nc1/C=C/c1ccc(O)cc1 | / | 35 | 2 | -42 | -17
CCOc1ccc(S(=O)(=O)Nc2cccc(C(=O)NCC(c3ccc(OC)cc3)N3CCOCC3)c2)cc1 (centres undefined) | -4 | -5 | 0 | -10 | 10
O=C(Nc1ccc2c(c1)OCO2)N1CCCc2ccccc21 | 56* | 7 | 2 | 6 | 19
c1ccc(CNc2c3ccccc3nc3ccccc23)cc1 | 22 | 4 | 20* | -13 | 12
Cc1cc(C)nc(-n2ncc3c2CC(c2cccc(Cl)c2)CC3=O)n1 (centres undefined) | 10 | -10 | 1 | 1 | -4
O=C(Nc1ccc(Cl)cc1)Nc1cccc(C(=O)O)c1 | -12 | 7 | -3 | 2 | 11
Cc1nc2nc(-c3ccc(Cl)cc3)cn2nc1C | 37 | 8 | -2 | -9 | -24
CC(C)(C)c1ccc(-c2n[nH]c(=S)n2/N=C/c2ccncc2)cc1 | 75* | 7 | 3 | 2 | -5
COc1ccc(C(=O)Nc2ccccc2C(=O)N/N=C/c2ccncc2)cc1OC | 5 | 64* | 2 | -7 | -9
O=C(Nc1cccc(O)c1)C(=O)Nc1ccccn1 | -1 | 71* | -1 | -8 | 2
SMILES | AHR act | Platelet DG rel | HIF activator | pCIP destab | PolyA inhibitor
ON=C1c2cc(OCCN3CCCCC3)ccc2-c2ccc(OCCN3CCCCC3)cc21 | 9 | 0 | 16* | -3 | 23
CC(=O)c1c(N2CCCC2)[nH]c(-c2ccccc2)nc1=S | 14 | 5 | 0 | 5 | 0
CCN(CC)c1ccc(-c2nnc(SCC(=O)Nc3ccccc3C#N)n2-c2ccccc2)cc1 | 18 | 9 | 2 | -9 | -7
COc1ccc([C@H]2CC(=O)C=C(c3cccc(F)c3OC)C2)cc1 | 0 | / | / | / | /
O=[N+]([O-])c1cccc(C(=Nc2ccc(Cl)cc2)NO)c1 | 67* | -1 | 0 | -9 | 0
CCOc1ccccc1NC(=O)c1ccccc1NC(=O)c1ccco1 | 70* | -2 | -7 | 7 | 5
